Measurements reported in PubChem BioAssay (NCI).
This is part of a sample that, as a whole, favours compounds with a hit. Of some 83,000 tested, about 20% had one in any assay.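 96-well plates, one dose, 48 hours. Percent growth reported; active if below 10.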 Values without a mark were called inactive. The source made the active and inactive calls.

Assays:
Assay in all cases: NCI-60 one-dose screen, 48 h (100 = growth as untreated, 0 = no growth, -100 = all killed)
Conditions in all cases: 10 µM unless noted
HCT-15 colon = system: HCT-15 colon
HT29 colon = system: HT29 colon
SNB-75 CNS = system: SNB-75 CNS
SNB-19 CNS = system: SNB-19 CNS
U251 CNS = system: U251 CNS
PC-3 prostate = system: PC-3 prostate
UACC-62 melanoma = system: UACC-62 melanoma
LOX IMVI melanoma = system: LOX IMVI melanoma
SK-MEL-28 melanoma = system: SK-MEL-28 melanoma
SK-MEL-2 melanoma = system: SK-MEL-2 melanoma
EKVX NSCLC = system: EKVX NSCLC
SN12C renal = system: SN12C renal
UO-31 renal = system: UO-31 renal
TK-10 renal = system: TK-10 renal
ACHN renal = system: ACHN renal
CAKI-1 renal = system: CAKI-1 renal
A498 renal = system: A498 renal
CCRF-CEM leukemia = system: CCRF-CEM leukemia
MOLT-4 leukemia = system: MOLT-4 leukemia
SK-MEL-5 melanoma = system: SK-MEL-5 melanoma

| Structure (SMILES) | growth (HCT-15 colon) | growth (HT29 colon) | growth (SNB-75 CNS) | growth (SNB-19 CNS) | growth (U251 CNS) | growth (PC-3 prostate) | growth (UACC-62 melanoma) | growth (LOX IMVI melanoma) | growth (SK-MEL-28 melanoma) | growth (SK-MEL-2 melanoma) | growth (EKVX NSCLC) | growth (SN12C renal) | growth (UO-31 renal) | growth (TK-10 renal) | growth (ACHN renal) | growth (CAKI-1 renal) | growth (A498 renal) | growth (CCRF-CEM leukemia) | growth (MOLT-4 leukemia) | growth (SK-MEL-5 melanoma) |
| --- | --- | --- | --- | --- | --- | --- | --- | --- | --- | --- | --- | --- | --- | --- | --- | --- | --- | --- | --- | --- |
| COc1ccc(-c2cc(=O)oc3ccc(Cl)cc23)cc1F | 11.7% | -5.75% (active) | 46% | 23.5% | 4.46% (active) | 11% | 30.1% | 21.9% | 59.5% | 36.3% | 38.3% | 30.6% | 48.4% | 62.9% | 34.8% | 27% | 2.69% (active) | 11.8% | 7.8% (active) |  |
| COc1ccc(C(=O)c2ccc(C)cc2)c(OC)c1OC | 50.1% | 27% | 64.7% | 79.4% | 60.9% | 86.9% | 67.6% | 83.6% | 85% | 60.3% | 92.7% | 91.8% | 72.6% | 97.7% | 97.3% | 64.8% | 70.1% | 89% | 46.8% |  |
| Cn1c2c(Cl)c(Cl)ccc2c2c(C#N)c[nH]c(=O)c21 | 99% | 99.5% | 91.9% | 97.3% | 101% | 74.3% | 93.4% | 91.9% | 114% | 97.3% | 98.9% | 95.9% | 89.9% | 119% | 93.4% | 71.1% | 89.5% |  | 95.7% |  |
| Cn1nc(-c2ccccc2)c2c(-c3ccccc3)onc2c1=O | 38.3% | 1.6% (active) | 20.9% | 34.3% | 25.2% | 32.4% | 38.1% | 53.4% | 74.5% | 40.1% | 54.2% | 45.4% | 39.6% |  |  | 36.5% | 24.6% | 20.9% | 42.8% |  |
| COc1cc2c(cc1-c1c(C)noc1C)ncc1nc(C3CCCCC3)n([C@@H](C)COC(F)F)c12 | 20.9% | 13.5% | 31.3% | 45.6% | 47.1% | 30.3% | 21.9% | 12.5% | 45.8% | 64.4% | 39.2% | 55.3% |  |  | 37.8% | 26.7% | 1.93% (active) | 46.1% | 39.5% |  |
| COc1ccccc1CNc1nc(N)nc2[nH]c3ccc(O)cc3c12 | 41% | 18.9% | 35.8% | 59% | 37.4% | 65.5% |  | 43.2% |  | 15.8% | 90.4% | 55.3% | 59.6% | 68.6% | 68.5% | 80.5% |  | 44% | 22.4% | 38.3% |
| CCN(CC)c1ccc(/C=C/c2cc(C)c3ccccc3n2)cc1 | 29.8% | 8.05% (active) | 42.7% | 59.7% | 43% | 65% | 38.4% | 52.2% | 55.1% | 72.9% | 92.8% | 60% | 66.6% | 70.3% | 60.8% | 51.9% | 51.7% | 53.4% | 23.5% |  |
| COC(=O)CCCCCn1c2ccccc2c2c3c(c4c5ccccc5[nH]c4c21)C(=O)N(O)C3=O | 44.1% | 24% | 92% | 29.9% | 10.2% | 34.3% |  | -65% (active) |  | 77.3% | 75.3% |  | 11.8% | 74.4% | -18.5% (active) | -16.8% (active) | 62% |  | -15.6% (active) | 33.1% |
| CCCNc1nc(N(C)O)nc(N(C)O)n1 | 26.5% | 40.7% | 77.3% | 38.3% | 27.8% | 51.9% | 31.5% | 22.9% | 41.4% | 74.1% | 36.9% | 47.1% | 21.7% | 65.1% | 14.5% | 25% | 22.3% | 6.78% (active) | 14.8% |  |
